Most compounds without a hit are left out; they make up all but 2.9% or so of the library.
PP1 inh – blocks human PP1-alpha phosphatase, a PP5 counter-screen; purified PP1alpha, OMFP fluorescence; inhibition, % at 6.7 µM; 320,000 tested, 0.9% active; AID 2235;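 active means inhibition above the mean inhibition of all tested compounds plus 3 SD, computed separately for each screening campaign, cut at about 15% in these data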
GRK2 aptamer HTS – inhibitors of human GRK2 displacing RNA aptamer. P25098. bead flow cytometry, FAM-aptamer displacement from GRK2. inhibition of aptamer binding, % at 10 µM. 330,000 tested, 0.59% active. AID 488847;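 active means inhibition of aptamer binding above 40%, roughly 3 SD of noise, on plates passing a quality check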;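 further: median bead fluorescence of bound FAM aptamer so fluorescent compounds give negative values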
B2AR ag – activates human beta-2 adrenergic receptor causing internalization. 340,000 tested, 0.43% active. response, % (test concentration not listed). AID 504454. P07550. Am2.2-beta2AR cells, FAP receptor internalization, flow cytometry;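 active means response above a set limit, near 3 SD of response in nonfluorescent compounds, cut at about 42% in these data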
Exocytosis inh – lytic granule exocytosis inhibition; TALL-104 LAMP-1 surface exposure, flow cytometry; cells stimulated with thapsigargin and PMA; inhibition, % at 10 µM; 360,000 tested, 0.66% active; AID 651702;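 active means inhibition above about 55%, limit read from the data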
NadD block – blocks S. aureus nicotinate mononucleotide adenylyltransferase; purified NadD enzyme, colorimetric absorbance read-out; inhibition, % at 20 µM; 360,000 tested, 0.78% active; AID 602399; in the data active means inhibition above about 26%
PP1 confirm – confirmation of human PP1 phosphatase inhibitors; 1,900 tested, 52% active; purified PP1alpha, OMFP substrate fluorescence; shares compounds with PP1 inh; AID 2358; inhibition, % at 6.7 µM;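 active means mean PP1 inhibition above a set limit taken from the earlier primary screen, cut at about 15% in these data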
PP5 inh counter – inhibits human PP5 phosphatase in PP1 counter-screen. purified PP5c, OMFP fluorescence. inhibition, % at 6.7 µM. AID 2360. shares compounds with PP1 inh. 1,900 tested, 4% active;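 active means mean PP5 inhibition over triplicate wells above about 9.5% taken from the earlier PP1 screen, limit read from the data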
Target sequence (P53041 whole entry, looked up): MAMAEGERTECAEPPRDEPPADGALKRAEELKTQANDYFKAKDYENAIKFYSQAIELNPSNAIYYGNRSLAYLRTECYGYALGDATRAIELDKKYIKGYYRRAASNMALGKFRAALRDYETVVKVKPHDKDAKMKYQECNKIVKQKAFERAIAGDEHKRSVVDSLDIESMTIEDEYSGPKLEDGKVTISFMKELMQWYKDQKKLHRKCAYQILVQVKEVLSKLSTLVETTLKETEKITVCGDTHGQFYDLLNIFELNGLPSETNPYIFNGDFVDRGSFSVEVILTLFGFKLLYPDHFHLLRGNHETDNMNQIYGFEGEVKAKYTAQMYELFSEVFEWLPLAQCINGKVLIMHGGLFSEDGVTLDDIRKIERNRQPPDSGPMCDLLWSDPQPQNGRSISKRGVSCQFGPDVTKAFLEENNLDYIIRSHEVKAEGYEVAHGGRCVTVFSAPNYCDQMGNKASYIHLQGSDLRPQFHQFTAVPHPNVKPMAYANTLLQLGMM
The depositor's hits bear a star; nt = not tested or not shown.

SMILES | PP1 inh | GRK2 aptamer HTS | B2AR ag | Exocytosis inh | NadD block | PP1 confirm | PP5 inh counter
O=c1c(Cl)c(N/N=C/c2ccc(Br)cc2)cnn1-c1ccccc1 | 24.1* | 2.0 | -6.6 | -0.2 | 4.3 | 21.9* | -2.6
Cc1cccc(C)c1Nc1nnc(SCC(=O)Nc2cc(S(=O)(=O)N3CCCCC3)ccc2Cl)s1 | 24.4* | 2.0 | -3.6 | 4.5 | 6.4 | 20.8* | -0.3
CCOC(=O)c1c(-c2ccc(C)c(C)c2)csc1NC(=O)C1CC=CCC1C(=O)O (configuration not stated) | 10.2 | 0.0 | -19.5 | 0.8 | 12.8 | nt | nt
CCCCCCCCCC[N+](C)(C)CC/C=C1/c2ccccc2Sc2ccc(Cl)cc21 | 41.1* | 0.0 | 1.5 | -6.5 | 26.2 | 10.9 | 6.2
COc1cc(/C=C2/NC(=O)N(CC(=O)Nc3ccc(C)cc3)C2=O)ccc1Oc1ccc([N+](=O)[O-])cn1 | 19.4* | 1.0 | -2.3 | -4.1 | 21.0 | 23.4* | -2.2
Cc1ccc2c(c1)N(CCC(=O)NC1CCCCC1C)C(=O)CO2 (configuration not stated) | 0.9 | 1.0 | -1.6 | -2.7 | 0.6 | nt | nt
COc1ccc(-c2cc(C(=O)Nc3cccc(O)c3)no2)cc1 | 2.7 | 0.0 | 7.0 | 18.2 | 0.2 | nt | nt
COc1cccc(/C=N/Nc2ncnc(Cl)c2N)c1O | 25.6* | 4.0 | 12.5 | -3.5 | -4.8 | 32.5* | -2.5
NNC(=O)c1csc(-c2ncc(C(F)(F)F)cc2Cl)n1 | -0.4 | 0.0 | -14.6 | 5.1 | 4.4 | nt | nt
Cc1cc(C)c(OCC(=O)NCC2CCCO2)c(C)c1 (configuration not stated) | 41.6* | 3.0 | 5.1 | 0.7 | 0.1 | -1.5 | -2.4
O=S1(=O)CC(N2CCN(CCO)CC2)CN1Cc1ccccc1 (configuration not stated) | nt | nt | nt | -0.3 | -8.6 | nt | nt
O=C(O)c1cc(-c2cccs2)nn1-c1cccc(Cl)c1 | 28.8* | 0.0 | 1.9 | 0.3 | -10.3 | 27.5* | -6.4
CCOC(=O)c1ncccc1NC(=O)CC(=O)Nc1cccnc1C(=O)OCC | 26.9* | 0.0 | -11.2 | -5.0 | -10.5 | 4.9 | 1.2
CC1(C)NC(=O)N(CC(=O)N2CCCC(C(F)(F)F)C2)C1=O (configuration not stated) | -5.0 | 2.0 | -7.4 | 1.1 | -2.1 | nt | nt
O=C(Nc1nc(-c2ccccn2)cs1)c1cccc(S(=O)(=O)N2CCOCC2)c1 | 29.9* | 0.0 | -4.0 | -4.1 | 14.0 | 31.8* | 9.4
c1ccc(-c2nc(N3CCCCCC3)c3ccccc3n2)nc1 | 26.9* | 0.0 | 0.8 | -4.2 | 12.7 | 25.6* | -2.0
COc1ccccc1N1CCN(/N=C/C=C/c2ccccc2[N+](=O)[O-])CC1 | 2.0 | 0.0 | -8.5 | 1.6 | -3.1 | nt | nt
Cc1cc(-c2nnc3n2N=C(c2ccccc2)CS3)n[nH]1 | -3.1 | 2.0 | -12.8 | -4.7 | -3.5 | nt | nt
CCOC(=O)N1CCN(CCC(=O)c2ccc(Cl)cc2)CC1 | 4.7 | 0.0 | 1.6 | 35.1 | -1.0 | nt | nt
COc1cccc(NC(=O)Cn2nnc(C(=O)Nc3cc(Cl)ccc3OC)c2N)c1 | 18.1* | 0.0 | 0.3 | 1.5 | 7.4 | 19.5* | -2.4
CCS(=O)(=O)Nc1ccc(-c2nc3cccnc3s2)cc1 | -0.6 | 0.0 | 2.5 | -1.6 | -5.2 | nt | nt
CC(C)N(C)c1ncnc2c1ncn2[C@H]1CN(CCc2ccccc2)C[C@@H](CO)O1 | nt | nt | nt | -8.5 | 2.1 | nt | nt
c1ccc(-n2nnnc2SCc2cccc3nsnc23)cc1 | 1.2 | 1.0 | -1.9 | -1.0 | -5.9 | nt | nt
O=c1[nH]c(C2CCN(S(=O)(=O)c3ccccc3F)CC2)nc2c1nnn2Cc1ccc2c(c1)OCCO2 | -1.1 | 0.0 | 7.5 | -7.8 | 22.6 | nt | nt
O=C(NCc1ccc2c(c1)OCO2)c1ccc(COc2cc(Cl)ccc2Cl)o1 | 11.7 | 0.0 | -2.3 | 1.7 | -4.3 | nt | nt
O=C(CSC(=S)N1CCOCC1)Nc1nc(-c2ccccc2)c(-c2ccccc2)o1 | 18.4* | 3.0 | 11.8 | -0.3 | 15.0 | 10.6 | -3.0
CC1=C(C(=O)OCc2ccccc2)C(c2ccc(-c3ccccc3)cc2)NC(=O)N1CCCCCC(=O)O (configuration not stated) | 18.9* | 1.0 | -6.3 | -1.5 | 4.0 | 3.2 | -3.6
CCOC(=O)c1cnc(-n2nc(C)cc2C)nc1NCc1ccc2c(c1)OCO2 | 31.3* | 0.0 | -19.8 | 0.2 | 5.4 | 59.2* | -5.5
O=c1[nH]c(SCc2ccccc2)nc2[nH]ncc12 | 2.1 | 4.0 | 3.6 | 19.8 | -0.8 | nt | nt

Bioassay records (PubChem)
